The nature of assay [1]: Human pregnane X receptor (PXR) small molecule agonists, qHTS cell viability counter screen (AID 1346977). Further: nearly all actives have a fitted effect of over 50% in size. Further: potency means the concentration at half of the fitted maximal effect. Summed up: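 Tox21 qHTS format; PXR-Luc HepG2, 2,000/well, charcoal-stripped FBS 5%. Cpd exposure 24hr. Read: CellTiter-Fluor fluorescence, multiplexed with luciferase.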
(In general: In qHTS, concentration-response curves come from the screen itself.)

Assay [2] in a line: Caspase-3/7 induction in HepG2 cells by small molecules, qHTS assay (AID 1346978). Further: nearly all actives have a fitted effect of over 15% in size. Summed up:
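Wild-type HepG2 cells (2,000/well) were settled 5 h at 37 C, 5% CO2, then exposed to compounds in DMSO for 17 h. Caspase-3/7 activity was read by luminescence 30 min after adding Caspase-Glo 3/7 reagent at room temperature.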

Assay [3] in a line: Caspase-3/7 induction in CHO-K1 cells by small molecules, qHTS cell viability counter screen (AID 1346979). Further: nearly all actives have a fitted effect of over 35% in size. In short, it runs like this:
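CellTiter-Fluor viability check, qHTS format: wild-type CHO-K1, 16hr compound treatment, 1hr reagent incubation, fluorescence read.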

The nature of assay [4]: Caspase-3/7 induction in CHO-K1 cells by small molecules, qHTS assay (AID 1346980). Further: nearly all actives have a fitted effect of over 15% in size. Summed up: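 Wild-type cells were seeded at 1,500 per well and settled 5 hr at 37 C, 5% CO2, then exposed to DMSO-dissolved compounds for 17 hr. Caspase-Glo 3/7 reagent was added, and luminescence was read after 30min at room temperature.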
Assay [5] in a line: Caspase-3/7 induction in HepG2 cells by small molecules, qHTS cell viability counter screen (AID 1346981). Further: series mostly up to about 92 µM; nearly all actives have a fitted effect of over 30% in size. Summed up: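 The parent HepG2 line is plated at 2,000 cells per well and rested 5 hr before compound pinning from DMSO stocks. Following a 16-hr treatment at 37 C, a fluorogenic live-cell substrate (CellTiter-Fluor) reports viability after 1 hr.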
The target in assay [6] is Nuclear receptor subfamily 1 group I member 2 (Homo sapiens) (UniProt O75469). The experiment in a line: Human pregnane X receptor (PXR) small molecule agonists, qHTS assay (AID 1346982). Further: nearly all actives have a fitted effect of over 35% in size. Further: potency means the concentration at half of the fitted maximal effect. Summed up:
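After plating in 5% charcoal-stripped FBS and a 5 hr rest, PXR-Luc HepG2 cells received compounds in DMSO. Following 24 hr at 37 C, ONE-Glo was added and light output read.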

In assay [7] the target is Nuclear receptor subfamily 1 group I member 2 (Rattus norvegicus) (UniProt Q9R1A7). The experiment in a line: Rat pregnane X receptor (rPXR) activation by small molecules, qHTS assay (AID 1346983). Further: nearly all actives have a fitted effect of over 20% in size. Conditions: rPXR luciferase reporter cells, One-Glo luminescence, 24 h; hits give high values. Summed up:
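Cell-based rPXR luciferase reporter assay, 2,000 cells per well, rested 5hr at 37 C before compound addition in DMSO, then 24 hr at 37 C. One-Glo reagent was added and luminescence read after 30 min at room temperature.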

Assay [8] concerns the target Nuclear receptor subfamily 1 group I member 2 (Homo sapiens) (UniProt O75469). The experiment in a line: CYP3A4 induction through human pregnane X receptor (PXR) by small molecules, qHTS assay (AID 1346984). Further: nearly all actives have a fitted effect of over 40% in size. Further: potency means the concentration at half of the fitted maximal effect. Summed up: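 Human PXR activation is tracked via CYP3A4 promoter-luciferase in DPX-2 (HepG2) cells. Compounds treat cells for 24hr at 37C, and luminescence is read after One-Glo.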

For assay [9] the target is unchanged. The assay is described as follows: Human pregnane X receptor (PXR) activation by small molecules, qHTS assay (AID 1346985). Further: nearly all actives have a fitted effect of over 40% in size. In short, it runs like this:
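DPX-2 cells (HepG2 co-transfected with a PXR response element and a CYP3A4-promoter luciferase construct) were seeded at 2,000 per well, rested 5 hr at 37C, then exposed to DMSO-dissolved compounds for 24 hr. Activation was read as luciferase luminescence.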

A number with no mark means an inactive call. Records with an inconclusive call do not appear. Calls of active or inactive are those of the source. The call rests on the fitted dose curve; in most records, active means well fitted curve in the direction sought with a large enough effect in the repeat runs; inconclusive means weak or mixed curves; inactive means no such curve, though single readings can be large; an effect the other way counts as inactive or inconclusive.
On the % scale 0 is the no-effect control and ±100 the full control effect.

Nuclear receptor subfamily 1 group I member 2 (Homo sapiens), sequence (O75469 whole entry, looked up): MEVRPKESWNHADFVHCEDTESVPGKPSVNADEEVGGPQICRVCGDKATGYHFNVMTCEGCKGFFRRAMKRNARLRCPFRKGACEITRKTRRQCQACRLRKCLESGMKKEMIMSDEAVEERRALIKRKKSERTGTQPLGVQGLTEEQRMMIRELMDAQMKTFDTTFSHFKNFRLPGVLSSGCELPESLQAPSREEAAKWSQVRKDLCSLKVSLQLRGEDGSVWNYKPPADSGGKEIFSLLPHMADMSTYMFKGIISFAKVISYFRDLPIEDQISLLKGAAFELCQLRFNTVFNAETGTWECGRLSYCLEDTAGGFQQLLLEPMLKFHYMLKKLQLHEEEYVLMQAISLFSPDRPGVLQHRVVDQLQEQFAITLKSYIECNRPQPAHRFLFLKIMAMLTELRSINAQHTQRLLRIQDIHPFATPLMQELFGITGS
Nuclear receptor subfamily 1 group I member 2 (Rattus norvegicus), sequence (Q9R1A7 whole entry, looked up): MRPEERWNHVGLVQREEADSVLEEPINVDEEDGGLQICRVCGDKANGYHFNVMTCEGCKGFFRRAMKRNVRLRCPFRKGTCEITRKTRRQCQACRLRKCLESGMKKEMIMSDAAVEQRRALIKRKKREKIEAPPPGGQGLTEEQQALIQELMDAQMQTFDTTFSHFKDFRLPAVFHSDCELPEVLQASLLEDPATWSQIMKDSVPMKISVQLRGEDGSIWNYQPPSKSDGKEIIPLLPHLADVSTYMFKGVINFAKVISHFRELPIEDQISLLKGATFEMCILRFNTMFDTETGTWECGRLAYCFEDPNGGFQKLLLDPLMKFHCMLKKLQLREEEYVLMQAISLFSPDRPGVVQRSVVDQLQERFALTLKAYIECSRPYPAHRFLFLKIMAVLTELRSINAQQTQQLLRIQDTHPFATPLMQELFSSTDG

Regarding `Cc1cccn2c(=O)c(-c3nnn[nH]3)cnc12`, the activity change, negative = cytotoxicity was -2.85% [at 19 µM] in assay [1] and -1.23% [at 19 µM] in assay [5]. The caspase activation in assay [2] was -1.09% [at 19 µM]. The Potency entry in assay [3], in [8] and in assay [9] was “inactive” each time. Besides, the caspase-3/7 activation in assay [4] is -1.17% [at 19 µM]. The activation in assay [6] was -6.8% [at 19 µM]. Besides, in [7], the max activation is -7.7%.

As for `CCn1nc(C(=O)O)c(=O)c2cc3c(cc21)OCO3`, the Potency entry in [2], in assay [3] and in [5] was “inactive” throughout. In addition, the call in assay [4] was inactive.

For `CCCc1cc(C(N)=S)ccn1`, the Potency result in assay [1], in [2], in assay [3], in [5], in [6] and in [8] was “inactive” in each case. In addition, the Potency result in assay [9] was “inactive”. For the same compound, the compound was classed as inactive in assay [4]. The max activation in assay [7] is 0.144%.

`NS(=O)(=O)c1ccccc1Cl`: the Potency entry in assay [2], in [3], in assay [5] and in assay [6] was “inactive” throughout. In [4], the compound was called inactive.

Regarding `CCCCCSCCCCC`, the Potency result in assay [2], in assay [3], in assay [5] and in assay [6] was “inactive” throughout. For the same compound, the compound was classed as inactive in [4].

Regarding `COc1ccc2c(c1)CCCC2=O`, the Potency entry in [2], in [3], in assay [5] and in assay [6] was “inactive” throughout. For the same compound, in assay [4], the compound was called inactive.

For the compound `CC(C)(CC(=O)O)C(=O)O`, the Potency entry in assay [2], in assay [3], in assay [5] and in assay [6] was “inactive” each time. Moreover, the compound was called inactive in assay [4].

Take `O=c1[nH]c(=O)n([C@H]2C[C@H](O)[C@@H](CO)O2)cc1I`: the Potency entry in [2], in assay [3] and in assay [5] was “inactive” throughout. In addition, the outcome in assay [4] was inactive. The max activation in assay [7] is 6.42%.

Regarding `Oc1ccc(C2CNCCc3c2cc(O)c(O)c3Cl)cc1` (centres undefined), the Potency entry in [2], in [3], in [5] and in assay [6] was “inactive” throughout. For the same compound, the call in [4] was inactive.

On to `CCN(CC)CCOCCOC(=O)C1(c2ccccc2)CCCC1`, for which the Potency was 26.6 µM (active) in assay [1] and 12.6 µM (active) in assay [8]. Besides, the Potency result in assay [2], in assay [3] and in [5] was “inactive” in each case. In addition, the outcome in assay [4] was inactive. For the same compound, the max activation in [7] was 0.476%.

Turning to `C[C@](N)(Cc1ccc(O)cc1)C(=O)O`, the caspase activation in assay [2] is -1.17% [at 8.39 µM]. The activity change, negative = cytotoxicity in assay [3] is -0.609% [at 8.39 µM]; in assay [5], -1.6% [at 8.39 µM]. The caspase-3/7 activation in assay [4] is 0.841% [at 8.39 µM]. In addition, the max activation in [7] is 0.627%. In addition, the Potency entry in assay [8] and in assay [9] was “inactive” throughout.

Take `CCOc1ccc(C(=O)OCCN(CC)CC)cc1`: the Potency result in assay [1], in assay [2], in assay [3], in assay [5], in [8] and in assay [9] was “inactive” in each case. Besides, the compound was called inactive in assay [4]. For the same compound, the max activation in assay [7] was -2.52%.

As to `COc1c(N2C[C@@H]3CCCN[C@@H]3C2)c(F)cc2c(=O)c(C(=O)O)cn(C3CC3)c12`, the Potency entry in assay [1], in assay [2], in [3], in assay [5], in assay [6] and in assay [8] was “inactive” throughout. In assay [9], the Potency entry was “inactive”. The call in assay [4] was inactive. Also, the max activation in [7] was -3.75%.

As for `COC(=O)c1c(Cl)c(Cl)c(C(=O)OC)c(Cl)c1Cl`, the Potency result in [2], in assay [3] and in [5] was “inactive” each time. In assay [4], the compound was called inactive. Also, the Potency in assay [6] was 21.7 µM (active).

For `CCCCCCCCCCCCN(CCCCCCCCCCCC)CCCCCCCCCCCC`, the Potency entry in assay [1], in [2], in [5] and in assay [6] was “inactive” throughout. In addition, the result in [4] was inactive.

For the compound `Brc1c(NC2=NCCN2)ccc2nccnc12`, the Potency entry in [2], in assay [3] and in assay [5] was “inactive” in each case. Besides, the call in [4] was inactive.

Regarding `O=[N+]([O-])c1ccc(F)cc1F`, the Potency entry in assay [1], in [2], in assay [3], in assay [5] and in assay [6] was “inactive” in each case. Besides, the compound was called inactive in assay [4].

On to `O=C1NC(=O)[C@@]2(CCOc3ccc(F)cc32)N1`, for which the Potency result in assay [1], in [2], in assay [3], in [5], in assay [6] and in [8] was “inactive” throughout. The Potency entry in assay [9] was “inactive”. Further, the call in assay [4] was inactive. In [7], the max activation is -0.447%.

For the compound `CN1N=C(C(N)=O)CCC1=O`, the Potency result in assay [2], in assay [3], in assay [5] and in assay [6] was “inactive” in each case. Besides, the compound was classed as inactive in [4].

Regarding `NC(=O)c1cn(Cc2c(F)cccc2F)nn1`, the Potency entry in [1], in assay [2], in [3], in [5], in assay [6] and in assay [8] was “inactive” in each case. Further, the Potency entry in assay [9] is “inactive”. Besides, in assay [4], the result was inactive. Further, the max activation in assay [7] is -1.62%.

As for `NC(=O)c1ccc(N)cc1`, the Potency result in assay [1], in assay [2], in assay [3], in assay [5] and in assay [6] was “inactive” each time. The compound was classed as inactive in assay [4].

In the case of `COCCc1ccc(OCC(O)CNC(C)C)cc1` (centres undefined), the Potency entry in assay [1], in [2], in assay [3] and in [5] was “inactive” throughout. The compound was classed as inactive in [4]. In addition, in [7], the max activation was -0.133%.

Regarding `Nc1ccccc1S(=O)(=O)O`, the Potency entry in assay [1], in assay [2], in [3], in [5] and in assay [6] was “inactive” in each case. Moreover, the compound was classed as inactive in assay [4].

These data come from PubChem BioAssay (Tox21).
